Source: PubChem BioAssay AID493185 (National Center for Advancing Translational Sciences (NCATS), 2011)
Values without a mark were called inactive. The call rests on the fitted dose curve; in most records, active means well fitted activation curve with a large enough effect; inconclusive means small, poorly fitted or top-dose-only effect; inactive means no such curve, though single readings can be large or run the other way.

Assay: Counterscreen for Identifying a Potential Treatment of Ataxia-Telangiectasia: Hit Validation; further: 0% is about no effect
Settings: cell-free AlphaLISA/AlphaScreen artifact counterscreen, PBS only, no cells; series mostly up to 76.9 µM; activation: at the top concentration
How it was run: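 Cell-free AlphaLISA counterscreen: compounds (up to 76.7 uM final) in PBS with detection mix of anti-pKAP1 and anti-KAP1 antibodies on donor/acceptor beads plus lysis buffer, incubated 6 hr at 25C before AlphaScreen read.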

SMILES	activation [%]
C=CS(=O)(=O)c1sc(Cl)c(N2CCOCC2)c1[N+](=O)[O-]	-5.74
CCN(CC)c1ccc2c(Cl)c(Br)c(=O)oc2c1	48.9
O=C(OCCc1cc2ccccc2c(=O)o1)c1cccc(Br)c1	3.08
CCOC(=O)N1CCN(C(=O)CCc2nc3sc4c(c3c(=O)[nH]2)CCCC4)CC1	-5.74
Cc1ccc2c(c1)C(=O)CC(O)(C(F)(F)F)O2 (stereo not given)	-6.56
